Experimental data from the supplement of paper PMC11732987, “Enantioselective OTUD7B fragment discovery through chemoproteomics screening and high-throughput optimisation” (Communications Chemistry, 2025).

Key:
Assay in all cases: log2 ratio of Biotin-Ahx-Ub-VS probe labelling (fragment/DMSO); higher = less target engagement (more negative = stronger competition), active = hit call of the paper (q ≤ 0.05, log2 ratio ≤ -1)
Conditions in all cases: compound concentration: 200 uM; treatment time: 3 h
[1] = biological target: USP34 (UniProt Q70CQ2)
Method in brief: (§1)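 Triplicate samples of HEK293T lysate, 495 µg each, received fragment at 200 µM or vehicle for 3 h, followed by Biotin-Ahx-Ub-VS (0.5 µM final) for 1 h. After NeutrAvidin enrichment of labelled DUBs and LysC/trypsin digestion, peptides were run by diaPASEF LC-MS/MS. The values are average log2 fragment/vehicle ratios from global-median-normalised Spectronaut label-free quantities, tested by unpaired t-test on proteins having ≥2 unique peptides.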

[2] = biological target: T1, USP36 (UniProt Q9P275)
T1 sequence (whole entry): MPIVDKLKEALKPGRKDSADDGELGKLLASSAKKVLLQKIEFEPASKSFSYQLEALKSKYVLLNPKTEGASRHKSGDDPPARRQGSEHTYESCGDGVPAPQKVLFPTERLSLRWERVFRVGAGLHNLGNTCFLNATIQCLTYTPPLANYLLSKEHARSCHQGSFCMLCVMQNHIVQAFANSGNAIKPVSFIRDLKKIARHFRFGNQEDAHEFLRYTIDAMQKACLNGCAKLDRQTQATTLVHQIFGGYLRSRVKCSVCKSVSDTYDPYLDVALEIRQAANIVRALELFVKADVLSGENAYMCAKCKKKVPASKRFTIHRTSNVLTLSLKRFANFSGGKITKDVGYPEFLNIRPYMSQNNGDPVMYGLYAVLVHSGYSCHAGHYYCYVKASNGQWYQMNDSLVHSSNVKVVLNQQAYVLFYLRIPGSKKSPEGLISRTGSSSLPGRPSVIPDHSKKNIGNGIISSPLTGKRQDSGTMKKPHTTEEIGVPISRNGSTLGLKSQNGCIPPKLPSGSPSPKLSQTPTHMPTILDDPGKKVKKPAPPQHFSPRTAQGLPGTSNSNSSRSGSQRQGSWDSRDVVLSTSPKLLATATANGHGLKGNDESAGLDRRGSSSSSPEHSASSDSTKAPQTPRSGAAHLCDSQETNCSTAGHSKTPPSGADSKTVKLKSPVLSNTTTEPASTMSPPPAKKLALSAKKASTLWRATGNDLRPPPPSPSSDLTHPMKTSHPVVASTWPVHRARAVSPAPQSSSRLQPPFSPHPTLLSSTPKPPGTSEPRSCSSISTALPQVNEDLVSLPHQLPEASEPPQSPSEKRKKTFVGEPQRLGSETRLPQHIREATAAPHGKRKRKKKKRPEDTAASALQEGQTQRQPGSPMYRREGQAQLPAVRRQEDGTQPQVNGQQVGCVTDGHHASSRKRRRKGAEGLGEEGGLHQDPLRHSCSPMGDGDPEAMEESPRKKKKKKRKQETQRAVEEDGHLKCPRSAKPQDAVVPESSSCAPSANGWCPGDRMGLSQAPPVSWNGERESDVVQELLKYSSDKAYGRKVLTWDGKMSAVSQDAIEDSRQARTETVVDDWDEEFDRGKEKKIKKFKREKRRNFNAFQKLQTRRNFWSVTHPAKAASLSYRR
Method in brief: as §1

[3] = biological target: T2, USP38 (UniProt Q8NB14)
T2 sequence (whole entry): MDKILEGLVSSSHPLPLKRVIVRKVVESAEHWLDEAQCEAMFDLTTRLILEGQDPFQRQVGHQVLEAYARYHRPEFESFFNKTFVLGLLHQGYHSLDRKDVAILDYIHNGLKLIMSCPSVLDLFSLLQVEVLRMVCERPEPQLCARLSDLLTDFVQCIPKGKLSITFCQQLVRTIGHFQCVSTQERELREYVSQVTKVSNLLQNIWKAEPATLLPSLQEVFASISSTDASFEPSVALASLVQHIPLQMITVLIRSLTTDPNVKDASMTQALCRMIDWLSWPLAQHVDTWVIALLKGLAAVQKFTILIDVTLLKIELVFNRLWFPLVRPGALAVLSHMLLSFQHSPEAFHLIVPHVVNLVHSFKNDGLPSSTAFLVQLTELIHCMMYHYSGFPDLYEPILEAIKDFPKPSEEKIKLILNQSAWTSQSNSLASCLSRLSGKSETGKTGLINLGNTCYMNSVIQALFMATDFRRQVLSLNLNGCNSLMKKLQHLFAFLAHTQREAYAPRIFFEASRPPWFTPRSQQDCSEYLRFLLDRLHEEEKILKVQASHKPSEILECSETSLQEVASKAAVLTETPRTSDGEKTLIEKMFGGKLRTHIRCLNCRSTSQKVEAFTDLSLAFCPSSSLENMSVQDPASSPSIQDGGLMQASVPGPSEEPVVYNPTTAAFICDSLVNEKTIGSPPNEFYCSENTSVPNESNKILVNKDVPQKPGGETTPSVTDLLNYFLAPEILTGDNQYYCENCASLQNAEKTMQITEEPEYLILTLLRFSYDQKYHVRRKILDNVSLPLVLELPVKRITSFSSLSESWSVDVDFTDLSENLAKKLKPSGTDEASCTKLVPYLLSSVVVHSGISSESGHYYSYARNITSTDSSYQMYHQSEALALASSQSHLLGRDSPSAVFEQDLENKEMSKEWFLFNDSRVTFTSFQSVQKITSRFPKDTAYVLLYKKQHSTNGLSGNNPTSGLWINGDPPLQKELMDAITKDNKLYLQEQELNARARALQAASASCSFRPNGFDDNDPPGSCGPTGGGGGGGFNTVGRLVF
Method in brief: as §1

[4] = biological target: T3, USP39 (UniProt Q53GS9)
T3 sequence (whole entry): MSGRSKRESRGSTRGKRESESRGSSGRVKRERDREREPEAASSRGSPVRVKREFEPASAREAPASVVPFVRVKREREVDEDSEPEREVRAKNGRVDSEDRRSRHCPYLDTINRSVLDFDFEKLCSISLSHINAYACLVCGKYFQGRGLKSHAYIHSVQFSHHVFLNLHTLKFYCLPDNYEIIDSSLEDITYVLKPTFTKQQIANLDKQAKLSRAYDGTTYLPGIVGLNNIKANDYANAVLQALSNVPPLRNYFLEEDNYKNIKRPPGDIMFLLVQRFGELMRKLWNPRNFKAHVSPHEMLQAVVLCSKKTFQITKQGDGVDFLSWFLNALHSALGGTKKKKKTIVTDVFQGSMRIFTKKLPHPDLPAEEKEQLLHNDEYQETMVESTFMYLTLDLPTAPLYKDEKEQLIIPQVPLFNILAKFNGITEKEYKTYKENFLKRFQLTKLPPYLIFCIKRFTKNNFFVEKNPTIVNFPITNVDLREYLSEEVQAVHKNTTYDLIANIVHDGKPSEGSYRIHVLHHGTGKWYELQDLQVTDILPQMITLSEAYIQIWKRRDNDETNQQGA
Method in brief: as §1

[5] = biological target: T4, USP4 (UniProt Q13107)
T4 sequence (whole entry): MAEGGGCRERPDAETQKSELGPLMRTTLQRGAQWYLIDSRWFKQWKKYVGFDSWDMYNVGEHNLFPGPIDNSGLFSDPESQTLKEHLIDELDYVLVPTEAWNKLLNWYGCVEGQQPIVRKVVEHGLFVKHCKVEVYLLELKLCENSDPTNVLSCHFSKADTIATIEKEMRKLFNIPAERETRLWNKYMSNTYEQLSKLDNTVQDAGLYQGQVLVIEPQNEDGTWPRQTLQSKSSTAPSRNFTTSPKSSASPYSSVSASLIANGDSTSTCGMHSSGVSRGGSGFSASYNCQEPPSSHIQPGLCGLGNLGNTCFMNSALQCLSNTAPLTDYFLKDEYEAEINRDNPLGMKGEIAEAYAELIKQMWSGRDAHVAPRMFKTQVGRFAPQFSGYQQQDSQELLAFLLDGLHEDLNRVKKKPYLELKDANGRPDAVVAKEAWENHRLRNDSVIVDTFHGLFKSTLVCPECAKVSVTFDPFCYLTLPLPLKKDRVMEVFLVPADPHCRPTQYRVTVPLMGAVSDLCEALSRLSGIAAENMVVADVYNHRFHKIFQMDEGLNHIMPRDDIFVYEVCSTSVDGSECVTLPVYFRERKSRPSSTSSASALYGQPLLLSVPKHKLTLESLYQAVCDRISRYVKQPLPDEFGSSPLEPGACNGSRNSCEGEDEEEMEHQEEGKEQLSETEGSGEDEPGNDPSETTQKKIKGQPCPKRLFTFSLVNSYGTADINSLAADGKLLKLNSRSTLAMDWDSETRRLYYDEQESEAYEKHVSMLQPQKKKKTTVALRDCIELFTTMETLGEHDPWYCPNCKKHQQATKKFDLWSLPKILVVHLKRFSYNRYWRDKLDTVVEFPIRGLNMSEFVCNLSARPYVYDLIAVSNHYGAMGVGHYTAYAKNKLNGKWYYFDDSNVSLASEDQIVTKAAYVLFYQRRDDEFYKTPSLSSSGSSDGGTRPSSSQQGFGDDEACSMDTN
Method in brief: as §1

Measured: log2 ratio of Biotin-Ahx-Ub-VS probe labelling

Sequence of USP34 (Q70CQ2 whole entry, the tested form may be a part): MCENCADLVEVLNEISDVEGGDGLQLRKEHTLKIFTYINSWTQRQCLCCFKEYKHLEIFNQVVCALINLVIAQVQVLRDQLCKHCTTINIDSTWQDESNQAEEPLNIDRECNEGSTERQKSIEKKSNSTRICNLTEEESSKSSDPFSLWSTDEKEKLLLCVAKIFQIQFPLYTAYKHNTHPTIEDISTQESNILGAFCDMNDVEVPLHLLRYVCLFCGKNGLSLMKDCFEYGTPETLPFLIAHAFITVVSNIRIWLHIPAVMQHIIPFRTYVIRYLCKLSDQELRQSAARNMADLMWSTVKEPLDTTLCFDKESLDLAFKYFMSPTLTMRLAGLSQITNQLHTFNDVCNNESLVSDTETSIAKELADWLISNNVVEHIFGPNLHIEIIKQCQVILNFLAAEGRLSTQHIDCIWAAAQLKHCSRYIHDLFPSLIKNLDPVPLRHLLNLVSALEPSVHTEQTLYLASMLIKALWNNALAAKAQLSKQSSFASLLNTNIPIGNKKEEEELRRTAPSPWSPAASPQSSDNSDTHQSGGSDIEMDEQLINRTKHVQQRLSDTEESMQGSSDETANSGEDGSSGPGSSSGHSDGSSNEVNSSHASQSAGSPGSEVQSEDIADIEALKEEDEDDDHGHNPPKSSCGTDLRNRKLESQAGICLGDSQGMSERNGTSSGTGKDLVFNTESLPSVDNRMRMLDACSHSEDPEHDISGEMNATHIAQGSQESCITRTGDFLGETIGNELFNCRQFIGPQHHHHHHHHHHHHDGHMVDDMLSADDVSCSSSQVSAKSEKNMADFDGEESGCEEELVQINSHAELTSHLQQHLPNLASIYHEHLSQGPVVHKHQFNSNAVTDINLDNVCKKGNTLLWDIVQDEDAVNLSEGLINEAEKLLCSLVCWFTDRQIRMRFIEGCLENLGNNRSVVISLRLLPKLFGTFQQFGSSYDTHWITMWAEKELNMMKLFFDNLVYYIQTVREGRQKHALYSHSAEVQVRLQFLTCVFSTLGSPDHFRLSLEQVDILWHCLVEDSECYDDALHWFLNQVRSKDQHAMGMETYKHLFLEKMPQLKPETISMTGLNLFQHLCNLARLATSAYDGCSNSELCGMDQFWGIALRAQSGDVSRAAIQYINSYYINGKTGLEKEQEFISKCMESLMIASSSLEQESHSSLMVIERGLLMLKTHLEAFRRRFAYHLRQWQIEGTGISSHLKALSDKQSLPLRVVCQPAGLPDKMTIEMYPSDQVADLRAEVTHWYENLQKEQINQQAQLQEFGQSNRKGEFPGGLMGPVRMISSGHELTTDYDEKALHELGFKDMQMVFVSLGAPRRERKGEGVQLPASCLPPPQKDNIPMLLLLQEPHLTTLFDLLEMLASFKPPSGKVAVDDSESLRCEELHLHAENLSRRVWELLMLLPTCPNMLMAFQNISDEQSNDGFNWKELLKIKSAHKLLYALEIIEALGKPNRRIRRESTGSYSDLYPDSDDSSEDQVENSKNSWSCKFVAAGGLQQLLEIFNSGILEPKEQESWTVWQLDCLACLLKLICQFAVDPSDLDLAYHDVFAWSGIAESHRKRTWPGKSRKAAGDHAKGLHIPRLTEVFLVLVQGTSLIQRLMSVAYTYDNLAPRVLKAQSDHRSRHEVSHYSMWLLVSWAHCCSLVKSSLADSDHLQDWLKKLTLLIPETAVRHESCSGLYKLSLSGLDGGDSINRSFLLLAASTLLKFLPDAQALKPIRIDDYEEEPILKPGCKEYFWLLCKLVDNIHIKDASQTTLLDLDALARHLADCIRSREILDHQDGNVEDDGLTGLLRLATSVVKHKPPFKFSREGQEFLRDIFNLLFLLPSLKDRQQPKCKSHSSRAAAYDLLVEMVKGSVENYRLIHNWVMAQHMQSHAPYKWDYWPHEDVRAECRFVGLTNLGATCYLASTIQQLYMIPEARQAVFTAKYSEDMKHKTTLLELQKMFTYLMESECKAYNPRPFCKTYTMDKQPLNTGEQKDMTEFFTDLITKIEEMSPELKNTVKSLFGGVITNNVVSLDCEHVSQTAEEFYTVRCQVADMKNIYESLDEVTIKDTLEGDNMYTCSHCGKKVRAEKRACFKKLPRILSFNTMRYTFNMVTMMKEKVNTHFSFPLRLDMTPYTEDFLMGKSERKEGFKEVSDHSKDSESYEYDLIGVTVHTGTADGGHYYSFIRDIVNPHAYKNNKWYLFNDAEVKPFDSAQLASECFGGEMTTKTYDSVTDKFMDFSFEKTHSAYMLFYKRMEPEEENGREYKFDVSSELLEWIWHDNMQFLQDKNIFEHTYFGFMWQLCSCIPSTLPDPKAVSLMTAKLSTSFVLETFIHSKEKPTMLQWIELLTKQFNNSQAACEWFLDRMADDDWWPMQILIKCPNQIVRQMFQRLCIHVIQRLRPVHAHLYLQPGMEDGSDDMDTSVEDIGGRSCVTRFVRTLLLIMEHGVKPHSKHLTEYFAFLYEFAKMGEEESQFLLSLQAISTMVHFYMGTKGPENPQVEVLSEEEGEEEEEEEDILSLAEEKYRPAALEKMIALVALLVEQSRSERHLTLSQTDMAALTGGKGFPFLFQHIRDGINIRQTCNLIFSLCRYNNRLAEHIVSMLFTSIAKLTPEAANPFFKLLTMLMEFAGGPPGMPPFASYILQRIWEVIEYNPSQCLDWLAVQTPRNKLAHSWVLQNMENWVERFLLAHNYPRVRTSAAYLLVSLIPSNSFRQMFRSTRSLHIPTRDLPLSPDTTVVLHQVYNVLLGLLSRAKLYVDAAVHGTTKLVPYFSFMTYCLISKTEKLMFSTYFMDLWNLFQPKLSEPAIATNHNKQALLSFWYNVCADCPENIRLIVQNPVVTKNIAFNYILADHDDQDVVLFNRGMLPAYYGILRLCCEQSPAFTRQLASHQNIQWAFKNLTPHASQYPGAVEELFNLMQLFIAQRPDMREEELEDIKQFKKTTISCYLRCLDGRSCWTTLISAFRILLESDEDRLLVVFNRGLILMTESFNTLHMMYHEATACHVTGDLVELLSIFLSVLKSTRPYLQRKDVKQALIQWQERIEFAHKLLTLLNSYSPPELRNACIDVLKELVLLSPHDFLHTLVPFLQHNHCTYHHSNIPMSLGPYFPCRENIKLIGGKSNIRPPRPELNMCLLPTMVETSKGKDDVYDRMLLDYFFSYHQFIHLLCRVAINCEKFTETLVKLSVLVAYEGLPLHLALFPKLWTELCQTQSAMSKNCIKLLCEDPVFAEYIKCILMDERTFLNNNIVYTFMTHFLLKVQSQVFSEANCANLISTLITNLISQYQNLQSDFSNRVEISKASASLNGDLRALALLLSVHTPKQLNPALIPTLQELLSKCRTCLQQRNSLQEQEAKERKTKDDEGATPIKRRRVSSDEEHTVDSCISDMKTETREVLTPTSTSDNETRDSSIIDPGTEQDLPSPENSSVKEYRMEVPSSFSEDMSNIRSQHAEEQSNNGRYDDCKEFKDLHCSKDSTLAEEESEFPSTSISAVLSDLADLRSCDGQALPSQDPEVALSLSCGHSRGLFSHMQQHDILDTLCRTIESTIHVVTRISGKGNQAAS

Cc1ccccc1C1(CNC(=O)CCl)CCOCC1
inactive: [1] 0.051 | [2] 0.0925 | [3] -0.0365 | [4] -0.165 | [5] -0.221
